Measured values as given in PubChem BioAssay (Tox21).
Inconclusive results are not listed. Entries that show only a call come without a potency. Unmarked numbers belong to inactive results. Calls of active or inactive are those of the source. Unless noted, calls follow the shape of the dose curve; as a rule, active = well fitted curve in the direction sought with a large enough effect in the repeat runs; inconclusive = weak or mixed curves; inactive = no such curve, though single readings can be large; an effect the other way counts as inactive or inconclusive.

Tests used:
[1] = biological target: Retinoic acid receptor RXR-alpha (Homo sapiens) (UniProt P19793); experiment: qHTS assay to identify small molecule agonists of the RXR signaling pathway (AID 1159527; calls by dose curve; also: nearly all actives have a fitted effect of over 35% in size)
Method in brief: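 GeneBLAzer RXR-alpha-UAS-bla HEK 293T cells in 2% charcoal-stripped FBS medium were exposed to compounds for 16 hr at 37 C in agonist mode. Beta-lactamase reporter read as 460/530 nm FRET ratio after 2 hr substrate loading.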

[2] = qHTS assay to identify small molecule antagonists of the retinoid acid receptor (RAR) signaling pathway - cell viability counter screen (AID 1159551); also: nearly all actives have a fitted effect of over 35% in size
Method in brief: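 Following overnight attachment, C3RL4 reporter cells received DMSO-dissolved compounds and then retinol (1 uM final). Six hours later at 37 C, ATP content was measured by CellTiter-Glo luminescence.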

[3] = qHTS assay to identify small molecule antagonists of the retinoic acid receptor (RAR) signaling pathway (AID 1159552; also: nearly all actives have a fitted effect of over 50% in size)
Method in brief: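 Retinol signaling pathway inhibitors screened in C3RL4 RARE-luciferase reporter cells seeded overnight at 37 C, then compounds added with 1 uM (final) retinol as pathway substrate. After 6 hr at 37 C, luciferase luminescence read after 30 min at room temperature.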

[4] = qHTS assay to identify small molecule agonists of the retinoic acid receptor (RAR) signaling pathway (AID 1159553)
Method in brief: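 Cell line C3RL4, RARE luciferase reporter. Treatment: compounds in DMSO, 6 hr, 37 C, 5% CO2, after overnight plating. Detection: luminescence, 30 min RT after reagent.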

[5] = qHTS assay to identify small molecule antagonists of the estrogen related receptor (ERR) signaling pathway from Tox21 library - cell viability counter screen (AID 1224834); also: nearly all actives have a fitted effect of over 30% in size; also: potency is read from the fitted curve at half-maximal effect
Method in brief: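 Viability readout (CellTiter-Fluor fluorescence, 30 min at 37 C) multiplexed with the ERR assay; cells treated 17.5 h at 37 C with compounds delivered in DMSO.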

[6] = biological target: Luciferin 4-monooxygenase (Photinus pyralis) (UniProt P08659); experiment: qHTS assay to identify small molecule inhibitors of firefly luciferase (AID 1224835); also: series mostly up to about 120 µM; nearly all actives have a fitted effect of over 25% in size
Method in brief: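 Biochemical qHTS: compounds run as interplate titrations against purified firefly enzyme, with D-luciferin and ATP each at its KM concentration. Light output recorded by CCD imaging.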

[7] = qHTS assay to identify small molecule agonists of the constitutive androstane receptor (CAR) signaling pathway - cell viability counter screen (AID 1224836); also: series mostly up to about 92 µM; nearly all actives have a fitted effect of over 45% in size
Method in brief: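 HepG2 cells stably carrying hCAR and a CYP2B6-2.2kb reporter; 15-concentration compounds plus PK11195 (final 0.75 uM), 23 hr at 37 C/5% CO2. Viability read by CellTiter-Fluor fluorescence.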

[8] = biological target: Nuclear receptor subfamily 1 group I member 3 (Homo sapiens) (UniProt Q14994); experiment: qHTS assay to identify small molecule agonists of the constitutive androstane receptor (CAR) signaling pathway (AID 1224839);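 also: HepG2 cells stably carrying human CAR and a CYP2B6 luciferase reporter; series mostly up to about 92 µM; nearly all actives have a fitted effect of over 15% in size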
Method in brief: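 HepG2 cells stably co-transfected with hCAR and a CYP2B6-2.2kb luciferase reporter; compounds at 15 concentrations with 0.75 uM PK11195 present. After 24 hr at 37 C, luciferase read by ONE-Glo luminescence.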

[9] = qHTS assay to identify small molecule antagonists of the estrogen related receptor signaling pathway with the pleiotropic PPARgamma coactivator (PGC) from Tox21 10K library (AID 1224841; call rule not given here; also: actives are mostly falling curves and most rising ones were filed inactive; nearly all actives have a fitted effect of over 50% in size; also: potency is read from the fitted curve at half-maximal effect)
Method in brief: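 Compound exposure ran 18 hours at 37 C in PGC/ERR cells (2,000/well) that had first rested 6 hours in a 37 C/5% CO2 incubator. Luciferase activity was then detected with One-Glo after a 30-minute room-temperature step.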

[10] = biological target: Thyrotropin receptor (Homo sapiens) (UniProt P16473); experiment: qHTS assay to identify small molecule agonists of the thyroid stimulating hormone receptor (TSHR) signaling pathway (AID 1224843; calls by dose curve; also: nearly all actives have a fitted effect of over 45% in size)
Method in brief: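 TSHR-HEK293 cells in agonist mode, 30 min room-temperature step, then cAMP measured by competitive HTRF (cAMP-d2 with anti-cAMP cryptate) after 1 h at room temperature. Tested at 15 concentrations in triplicate.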

[11] = qHTS assay to identify small molecule antagonists of the constitutive androstane receptor (CAR) signaling pathway - cell viability counter screen (AID 1224837); also: series mostly up to about 92 µM; nearly all actives have a fitted effect of over 45% in size
Method in brief: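 Fluorescence from CellTiter-Fluor served as the viability signal. Human hepatoma HepG2 cells stably bearing hCAR and CYP2B6-2.2kb received compound plus CITCO (50 nM final) for 23 hr.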

[12] = qHTS assay to identify small molecule agonists of the RXR signaling pathway - cell viability counter screen (AID 1159529); also: series mostly up to about 77 µM; nearly all actives have a fitted effect of over 50% in size
Method in brief: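 RXR-alpha-UAS-bla HEK 293T cells in medium with 2% charcoal-stripped FBS were pre-incubated 5 hr, then compound-treated 16 hr at 37 C. Viability was read by CellTiter-Glo luminescence in the same wells as the beta-lactamase assay, with tetraoctyl ammonium bromide as positive control.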

[13] = qHTS assay to identify small molecule antagonists of the estrogen related receptor signaling pathway with the pleiotropic PPARgamma coactivator (PGC) from Tox21 10K library - cell viability counter screen (AID 1224840; active = well fitted cell-killing curve with a large enough effect in the repeat runs, not every such curve was filed as active; also: nearly all actives have a fitted effect of over 40% in size)
Method in brief: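 Compounds in DMSO, alongside positive and negative controls, were pinned onto PGC/ERR cells (2,000 per well). Exposure lasted 17.5 hours at 37 C, followed by a 30-minute CellTiter-Fluor incubation and fluorescence reading.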

[14] = biological target: Nuclear receptor subfamily 1 group I member 3 (Homo sapiens) (UniProt Q14994); experiment: qHTS assay to identify small molecule antagonists of the constitutive androstane receptor (CAR) signaling pathway (AID 1224838);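 also: HepG2 cells stably expressing hCAR with CYP2B6 luciferase reporter stimulated by CITCO; nearly all actives have a fitted effect of over 40% in size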
Method in brief: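 Quantitative HTS in double-stable HepG2-CYP2B6-hCAR cells. After 4 h plating, cells get compound (15 concentrations) and CITCO at 50 nM final, incubate 24 h at 37 C, then ONE-Glo luminescence is read.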

[15] = qHTS assay to identify small molecule agonists of the estrogen related receptor signaling pathway with the pleiotropic PPARgamma coactivator (PGC) from Tox21 10K library (AID 1224842); also: nearly all actives have a fitted effect of over 15% in size
Method in brief: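 PGC/ERR reporter cell line, 2,000 cells per well, incubated 6 h at 37 C before 23 nL compound in DMSO was added. After 18 h at 37 C, One-Glo luminescence read following 30 min at room temperature.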

Sequence of Luciferin 4-monooxygenase (Photinus pyralis) (P08659 whole entry, looked up): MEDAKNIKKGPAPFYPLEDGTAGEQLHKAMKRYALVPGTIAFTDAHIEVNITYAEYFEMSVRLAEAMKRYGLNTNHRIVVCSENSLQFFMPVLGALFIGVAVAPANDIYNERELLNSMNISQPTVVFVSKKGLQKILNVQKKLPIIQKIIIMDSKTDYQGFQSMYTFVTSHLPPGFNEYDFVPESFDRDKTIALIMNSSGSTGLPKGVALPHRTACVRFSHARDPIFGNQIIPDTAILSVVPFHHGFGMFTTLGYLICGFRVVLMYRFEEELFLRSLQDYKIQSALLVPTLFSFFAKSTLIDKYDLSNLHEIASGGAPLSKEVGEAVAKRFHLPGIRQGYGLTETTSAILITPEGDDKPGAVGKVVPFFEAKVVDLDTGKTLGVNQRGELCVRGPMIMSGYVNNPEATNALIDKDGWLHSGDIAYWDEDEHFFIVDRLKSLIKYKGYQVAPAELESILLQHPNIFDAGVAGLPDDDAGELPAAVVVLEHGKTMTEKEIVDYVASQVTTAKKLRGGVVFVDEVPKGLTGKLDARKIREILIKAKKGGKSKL
Sequence of Nuclear receptor subfamily 1 group I member 3 (Homo sapiens) (Q14994 whole entry, looked up): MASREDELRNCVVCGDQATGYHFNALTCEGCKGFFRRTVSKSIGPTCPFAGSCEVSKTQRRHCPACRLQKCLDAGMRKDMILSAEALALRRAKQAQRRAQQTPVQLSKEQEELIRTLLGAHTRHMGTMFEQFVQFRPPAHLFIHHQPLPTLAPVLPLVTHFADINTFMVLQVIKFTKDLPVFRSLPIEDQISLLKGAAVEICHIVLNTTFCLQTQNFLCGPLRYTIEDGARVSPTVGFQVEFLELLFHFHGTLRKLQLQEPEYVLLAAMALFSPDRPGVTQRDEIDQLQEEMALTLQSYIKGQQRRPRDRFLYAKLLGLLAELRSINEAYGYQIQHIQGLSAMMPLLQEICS
Sequence of Retinoic acid receptor RXR-alpha (Homo sapiens) (P19793 whole entry, looked up): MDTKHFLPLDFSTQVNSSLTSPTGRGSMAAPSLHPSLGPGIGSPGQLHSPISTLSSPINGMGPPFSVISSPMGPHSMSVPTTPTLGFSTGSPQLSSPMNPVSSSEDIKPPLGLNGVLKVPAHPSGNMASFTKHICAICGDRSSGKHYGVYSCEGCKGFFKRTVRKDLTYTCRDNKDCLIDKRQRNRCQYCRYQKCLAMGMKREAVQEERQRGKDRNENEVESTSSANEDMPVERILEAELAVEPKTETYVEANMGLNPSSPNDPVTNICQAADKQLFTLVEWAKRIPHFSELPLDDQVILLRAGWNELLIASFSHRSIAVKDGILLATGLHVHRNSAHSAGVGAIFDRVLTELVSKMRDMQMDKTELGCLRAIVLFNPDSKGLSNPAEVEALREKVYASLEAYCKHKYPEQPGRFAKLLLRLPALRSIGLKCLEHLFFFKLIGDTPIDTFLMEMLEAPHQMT
Sequence of Thyrotropin receptor (Homo sapiens) (P16473 whole entry, looked up): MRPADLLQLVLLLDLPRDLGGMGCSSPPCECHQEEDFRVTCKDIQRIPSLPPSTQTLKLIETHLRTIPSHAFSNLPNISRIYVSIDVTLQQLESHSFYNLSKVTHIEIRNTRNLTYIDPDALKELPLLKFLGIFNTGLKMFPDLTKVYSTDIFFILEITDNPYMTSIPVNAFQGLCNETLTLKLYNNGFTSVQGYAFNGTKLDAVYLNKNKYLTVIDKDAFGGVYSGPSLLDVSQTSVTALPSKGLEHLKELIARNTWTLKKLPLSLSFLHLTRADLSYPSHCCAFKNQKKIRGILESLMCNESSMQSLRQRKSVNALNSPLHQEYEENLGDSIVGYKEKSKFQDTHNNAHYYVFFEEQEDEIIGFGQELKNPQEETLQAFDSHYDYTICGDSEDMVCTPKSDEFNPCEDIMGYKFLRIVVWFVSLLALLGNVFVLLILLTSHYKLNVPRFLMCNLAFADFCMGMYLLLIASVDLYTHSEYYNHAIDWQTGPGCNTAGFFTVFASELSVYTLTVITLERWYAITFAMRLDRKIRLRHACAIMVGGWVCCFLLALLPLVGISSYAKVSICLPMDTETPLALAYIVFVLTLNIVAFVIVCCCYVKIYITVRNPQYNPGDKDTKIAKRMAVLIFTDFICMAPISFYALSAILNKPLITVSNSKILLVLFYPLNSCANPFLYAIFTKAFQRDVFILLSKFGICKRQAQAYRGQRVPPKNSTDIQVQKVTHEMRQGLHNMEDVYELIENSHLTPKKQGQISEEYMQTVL

SMILES	Potency [1]	Potency [2]	Potency [3]	Potency [4]	Potency [5]	Potency [6]	Potency [7]	Potency [8]	Potency [9]	Potency [10]	Potency [11]	Potency [12]	Potency [13]	Potency [14]	outcome [15]
C[C@H]1CCC[C@H](O)CCCCCc2cc(O)cc(O)c2C(=O)O1	inactive	inactive	inactive	inactive	61.6 µM (active)	inactive	inactive	inactive	54.9 µM (active)	inactive	–	–	–	–	–
COC(=O)c1ccccc1S(=O)(=O)NC(=O)Nc1nc(C)cc(C)n1	inactive	inactive	inactive	inactive	inactive	inactive	inactive	–	–	inactive	inactive	–	–	–	–
COP(=S)(OC)Oc1ccc(S(N)(=O)=O)cc1	inactive	inactive	–	–	inactive	inactive	inactive	inactive	–	inactive	–	inactive	inactive	–	–
COc1ncc(F)c2nc(S(=O)(=O)Nc3c(F)cccc3F)nn12	inactive	inactive	–	–	–	inactive	inactive	inactive	–	inactive	inactive	inactive	inactive	inactive	–
CCOP(=S)(Oc1cnc(C(C)(C)C)nc1)OC(C)C (configuration not stated)	inactive	inactive	inactive	inactive	inactive	inactive	inactive	–	inactive	–	inactive	–	inactive	inactive	–
C[C@@H]1CN(C2CCC(C#N)(c3ccc(F)cc3)CC2)CC[C@]1(C(=O)O)c1ccccc1 (some centres not stated)	inactive	inactive	–	–	–	inactive	inactive	inactive	inactive	inactive	inactive	inactive	inactive	inactive	inactive
O=[N+]([O-])c1cc(Cl)c(Cl)c(Cl)c1	inactive	inactive	–	–	–	inactive	inactive	inactive	–	inactive	inactive	inactive	inactive	inactive	–
OCCSCSCCO	inactive	inactive	–	–	inactive	inactive	inactive	inactive	–	inactive	–	inactive	inactive	inactive	–
CCOC(=O)C1(c2ccccc2)CCN(CCc2ccc(N)cc2)CC1	inactive	inactive	inactive	inactive	–	inactive	inactive	inactive	–	–	inactive	–	inactive	inactive	inactive
Fc1cc(Br)ccc1CBr	inactive	inactive	–	–	–	inactive	inactive	inactive	–	inactive	inactive	inactive	inactive	inactive	–
